In PubChem BioAssay (NCATS):
Records with an inconclusive call do not appear. The source made the active and inactive calls. The call rests on the fitted dose curve; in most records, active means well fitted curve in the direction sought with a large enough effect; inconclusive means small, poorly fitted or top-dose-only effect, or another doubt; inactive means no such curve, though single readings can be large; an effect the other way counts as inactive or inconclusive.

Experiments:
[1] = Quantitative High-Throughput drug screen in 47 multiple myeloma cell lines against the NCATS MIPE library collection: H1112_PLB cell viability assay (AID 1918967; further: nearly all actives have a fitted effect of over 30% in size)
Procedure, shortened: (§1)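 We plated 500 myeloma cells per well, pinned in MIPE 4.0 compounds, and incubated for 48 hours at 37C. ATP was then quantified with CellTiter-Glo, with DMSO and media-only wells defining 100% and 0%.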

[2] = Quantitative High-Throughput drug screen in 47 multiple myeloma cell lines against the NCATS MIPE library collection: Karpas25_ECACC cell viability assay (AID 1918968; further: nearly all actives have a fitted effect of over 35% in size)
Procedure, shortened: as §1

[3] = Quantitative High-Throughput drug screen in 47 multiple myeloma cell lines against the NCATS MIPE library collection: KMS12BM_JCRB cell viability assay (AID 1918971); further: nearly all actives have a fitted effect of over 35% in size
Procedure, shortened: (§2)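 Myeloma cell lines, 500 cells per well, exposed to MIPE 4.0 library compounds for 48 h at 37C, 5% CO2. Viability from ATP by CellTiter-Glo luminescence; normalised to DMSO (100%) and media-only (0%) wells.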

[4] = Quantitative High-Throughput drug screen in 47 multiple myeloma cell lines against the NCATS MIPE library collection: KMS12PE_JCRB cell viability assay (AID 1918972); further: nearly all actives have a fitted effect of over 30% in size
Procedure, shortened: as §1

[5] = Quantitative High-Throughput drug screen in 47 multiple myeloma cell lines against the NCATS MIPE library collection: KMS26_JCRB cell viability assay (AID 1918975); further: nearly all actives have a fitted effect of over 45% in size
Procedure, shortened: as §2

[6] = Quantitative High-Throughput drug screen in 47 multiple myeloma cell lines against the NCATS MIPE library collection: MMM1_PLB cell viability assay (AID 1918976); further: nearly all actives have a fitted effect of over 35% in size
Procedure, shortened: (§3)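 Plated at 500 cells per well, myeloma lines received MIPE 4.0 compounds by pin tool. Following 48 h culture at 37 °C, CellTiter-Glo luminescence gave viability relative to DMSO and media-only controls.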

[7] = Quantitative High-Throughput drug screen in 47 multiple myeloma cell lines against the NCATS MIPE library collection: MOLP8_DSMZ cell viability assay (AID 1918977); further: nearly all actives have a fitted effect of over 45% in size
Procedure, shortened: as §3

[8] = Quantitative High-Throughput drug screen in 47 multiple myeloma cell lines against the NCATS MIPE library collection: NCIH929_DSMZ cell viability assay (AID 1918978); further: nearly all actives have a fitted effect of over 35% in size
Procedure, shortened: as §3

[9] = Quantitative High-Throughput drug screen in 47 multiple myeloma cell lines against the NCATS MIPE library collection: MM1S_ATCC cell viability assay (AID 1918980); further: nearly all actives have a fitted effect of over 45% in size
Procedure, shortened: as §3

[10] = Quantitative High-Throughput drug screen in 47 multiple myeloma cell lines against the NCATS MIPE library collection: MM1R_ATCC cell viability assay (AID 1918981); further: nearly all actives have a fitted effect of over 35% in size
Procedure, shortened: as §3

[11] = Quantitative High-Throughput drug screen in 47 multiple myeloma cell lines against the NCATS MIPE library collection: KMS28PE_JCRB cell viability assay (AID 1918983); further: nearly all actives have a fitted effect of over 35% in size
Procedure, shortened: as §3

[12] = Quantitative High-Throughput drug screen in 47 multiple myeloma cell lines against the NCATS MIPE library collection: KMS34_JCRB cell viability assay (AID 1918985); further: nearly all actives have a fitted effect of over 40% in size
Procedure, shortened: as §3

[13] = Quantitative High-Throughput drug screen in 47 multiple myeloma cell lines against the NCATS MIPE library collection: OCIMY1_PLB cell viability assay (AID 1918979); further: nearly all actives have a fitted effect of over 35% in size
Procedure, shortened: as §3

[14] = Quantitative High-Throughput drug screen in 47 multiple myeloma cell lines against the NCATS MIPE library collection: LP1_DSMZ cell viability assay (AID 1918982); further: nearly all actives have a fitted effect of over 35% in size
Procedure, shortened: as §3

[15] = Quantitative High-Throughput drug screen in 47 multiple myeloma cell lines against the NCATS MIPE library collection: OCIMY5_PLB cell viability assay (AID 1918988); further: nearly all actives have a fitted effect of over 65% in size
Procedure, shortened: as §3

[16] = Quantitative High-Throughput drug screen in 47 multiple myeloma cell lines against the NCATS MIPE library collection: KMS27_JCRB cell viability assay (AID 1918970); further: nearly all actives have a fitted effect of over 30% in size
Procedure, shortened: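 KMS27_JCRB myeloma cells, 500 per well, exposed 48 h at 37 C, 5% CO2 to MIPE 4.0 compounds. Viability from ATP by CellTiter-Glo luminescence, normalized to DMSO (100%) and medium-only (0%) wells.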

[17] = Quantitative High-Throughput drug screen in 47 multiple myeloma cell lines against the NCATS MIPE library collection: L363_DSMZ cell viability assay (AID 1918984); further: nearly all actives have a fitted effect of over 40% in size
Procedure, shortened: as §3

[18] = Quantitative High-Throughput drug screen in 47 multiple myeloma cell lines against the NCATS MIPE library collection: KMS20_JCRB cell viability assay (AID 1918973); further: nearly all actives have a fitted effect of over 45% in size
Procedure, shortened: as §1

[19] = Quantitative High-Throughput drug screen in 47 multiple myeloma cell lines against the NCATS MIPE library collection: KMS21BM_JCRB cell viability assay (AID 1918974); settings: ATP luminescence, 48 h; viability: at 45.8 µM (top of the series)
Procedure, shortened: as §1

[20] = Quantitative High-Throughput drug screen in 47 multiple myeloma cell lines against the NCATS MIPE library collection: OCIMY7_PLB cell viability assay (AID 1918987); further: nearly all actives have a fitted effect of over 65% in size
Procedure, shortened: as §3
Potency means the concentration at half of the fitted maximal effect.

NC1(c2ccc(-c3nc4ccn5c(=O)[nH]nc5c4cc3-c3ccccc3)cc2)CCC1
active: Potency [1] 0.0833 µM | Potency [2] 5.26 µM | Potency [3] 23.5 µM | Potency [4] 0.296 µM | Potency [5] 14.8 µM | Potency [6] 0.332 µM | Potency [7] 3.72 µM | Potency [8] 0.059 µM | Potency [9] 0.662 µM | Potency [10] 5.26 µM | Potency [11] 6.62 µM | Potency [12] 9.35 µM

CO[C@@H]1[C@@H](OC(N)=O)[C@@H](O)[C@H](Oc2ccc3c(O)c(NC(=O)c4ccc(O)c(CC=C(C)C)c4)c(=O)oc3c2C)OC1(C)C
active: Potency [2] 5.9 µM | Potency [10] 8.33 µM | Potency [11] 4.69 µM | Potency [12] 1.48 µM | Potency [15] 8.33 µM
inactive: Potency [1] | Potency [13] | Potency [14]

C[C@@H]1CN(c2c(F)c(N)c3c(=O)c(C(=O)O)cn(C4CC4)c3c2F)C[C@H](C)N1
inactive: Potency [1] | Potency [2] | Potency [4] | Potency [7] | Potency [8] | Potency [9] | Potency [14] | Potency [11] | Potency [12]

CCn1cc(C(=O)O)c(=O)c2cc(F)c(N3CCNCC3)nc21
inactive: Potency [1] | Potency [2] | Potency [16] | Potency [17] | Potency [15]

CNC1CCCN(c2c(F)cc3c(=O)c(C(=O)O)cn(C4CC4)c3c2OC)C1 (stereo not drawn)
active: Potency [2] 9.35 µM | Potency [16] 0.0209 µM | Potency [8] 1.48 µM | Potency [9] 11.8 µM
inactive: Potency [18] | Potency [13] | Potency [10] | Potency [14] | Potency [11]

CCC(=O)O[C@]1(C(=O)SCF)[C@H](C)C[C@H]2[C@@H]3C[C@H](F)C4=CC(=O)C=C[C@]4(C)[C@@]3(F)[C@@H](O)C[C@@]21C
inactive: Potency [3] | Potency [4] | Potency [5] | Potency [7] | Potency [10] | Potency [14] | Potency [11] | Potency [12]
active: Potency [1] 20.9 µM | Potency [15] 23.5 µM

C#CCN[C@@H]1CCc2ccccc21
inactive: Potency [1] | Potency [4] | Potency [5] | Potency [8] | Potency [13] | Potency [9] | Potency [10] | Potency [14] | Potency [17] | Potency [12]
active: Potency [6] 23.5 µM

COc1ccccc1OCC(O)COC(N)=O (stereo not drawn)
inactive: Potency [2] | Potency [16] | Potency [3] | Potency [4] | Potency [5] | Potency [7] | Potency [8] | Potency [11] | Potency [12]

CNCC[C@H](Oc1cccc2ccccc12)c1cccs1
active: Potency [2] 2.96 µM | Potency [16] 23.5 µM | Potency [6] 29.6 µM | Potency [7] 18.7 µM | Potency [8] 1.87 µM | Potency [13] 18.7 µM | Potency [9] 2.35 µM | Potency [10] 14.8 µM | Potency [11] 18.7 µM | Potency [15] 2.35 µM

O=C(O)c1cn(C2CC2)c2cc(N3CCNCC3)c(F)cc2c1=O
inactive: Potency [1] | Potency [4] | Potency [7] | Potency [8] | Potency [13] | Potency [10] | Potency [11] | Potency [12]

CN1CCN(c2c(F)cc3c(=O)c(C(=O)O)cn4c3c2OCN4C)CC1
inactive: Potency [2] | Potency [16] | Potency [4] | Potency [7] | Potency [8] | Potency [13] | Potency [9] | Potency [10] | Potency [14] | Potency [11] | Potency [12] | Potency [15]

O[C@@H](CNC[C@H](O)[C@H]1CCc2cc(F)ccc2O1)[C@@H]1CCc2cc(F)ccc2O1
active: Potency [1] 29.6 µM | Potency [3] 23.5 µM | Potency [4] 14.8 µM | Potency [19] 23.5 µM | Potency [5] 26.4 µM | Potency [6] 23.5 µM | Potency [8] 23.5 µM | Potency [9] 20.9 µM | Potency [10] 26.4 µM | Potency [15] 20.9 µM

COc1c(N2CCNC(C)C2)c(F)cc2c(=O)c(C(=O)O)cn(C3CC3)c12 (stereo not drawn)
inactive: Potency [2] | Potency [16] | Potency [4] | Potency [7] | Potency [13] | Potency [9] | Potency [11] | Potency [15]

CN(C)CCc1c[nH]c2ccc(CS(=O)(=O)N3CCCC3)cc12
inactive: Potency [1] | Potency [5] | Potency [8] | Potency [13] | Potency [14] | Potency [12] | Potency [15]
active: Potency [16] 23.5 µM

NCCCC(O)(P(=O)(O)O)P(=O)(O)O
active: Potency [2] 16.6 µM | Potency [9] 11.8 µM
inactive: Potency [16] | Potency [4] | Potency [18] | Potency [5] | Potency [6] | Potency [7] | Potency [8] | Potency [13] | Potency [10] | Potency [11]

O=S(=O)(O)CCS
active: Potency [16] 16.6 µM
inactive: Potency [1] | Potency [18] | Potency [7] | Potency [8] | Potency [13] | Potency [9] | Potency [10] | Potency [11] | Potency [12]

O=C(O)c1ccc(-n2nc(-c3ccccc3O)nc2-c2ccccc2O)cc1
inactive: Potency [11]
active: Potency [2] 16.6 µM | Potency [16] 18.7 µM | Potency [19] 20.9 µM

COc1cnc(NS(=O)(=O)c2ccc(N)cc2)nc1
inactive: Potency [1] | Potency [7] | Potency [13] | Potency [10] | Potency [11] | Potency [12] | Potency [15]
active: Potency [4] 14.8 µM | Potency [9] 29.6 µM

S=P(N1CC1)(N1CC1)N1CC1
inactive: Potency [2] | Potency [4] | Potency [13] | Potency [11] | Potency [15]
active: Potency [16] 0.469 µM | Potency [9] 18.7 µM | Potency [10] 18.7 µM | Potency [12] 0.0012 µM | Potency [20] 13.2 µM

Cc1cc(NS(=O)(=O)c2ccc(N)cc2)no1
inactive: Potency [2] | Potency [16] | Potency [3] | Potency [4] | Potency [19] | Potency [5] | Potency [7] | Potency [13] | Potency [10] | Potency [11] | Potency [12]
active: Potency [9] 9.35 µM

CC(C)OC(=O)C(C(=O)OC(C)C)=C1SC=CS1
inactive: Potency [2] | Potency [4] | Potency [8] | Potency [13] | Potency [11] | Potency [17] | Potency [20]
active: Potency [3] 14.8 µM | viability [19] 403% | Potency [5] 0.003 µM

CNC(=O)c1cc(Oc2ccc(NC(=O)Nc3ccc(Cl)c(C(F)(F)F)c3)cc2)ccn1
active: Potency [2] 6.62 µM | Potency [16] 3.32 µM | Potency [4] 3.72 µM | Potency [18] 16.6 µM | Potency [6] 16.6 µM | Potency [8] 10.5 µM | Potency [9] 3.72 µM | Potency [10] 20.9 µM | Potency [11] 26.4 µM | Potency [12] 20.9 µM | Potency [20] 3.32 µM | Potency [15] 23.5 µM

Cc1ncc([N+](=O)[O-])n1CCO
inactive: Potency [2] | Potency [16] | Potency [4] | Potency [19] | Potency [7] | Potency [8] | Potency [13] | Potency [10] | Potency [14] | Potency [11] | Potency [15]

C1CCC(C(CC2CCCCN2)C2CCCCC2)CC1 (stereo not drawn)
active: Potency [2] 8.33 µM | Potency [16] 10.5 µM | Potency [3] 9.35 µM | Potency [4] 8.33 µM | Potency [19] 11.8 µM | Potency [6] 8.33 µM | Potency [7] 16.6 µM | Potency [8] 20.9 µM | Potency [13] 29.6 µM | Potency [9] 6.62 µM | Potency [10] 9.35 µM | Potency [14] 14.8 µM | Potency [11] 18.7 µM | Potency [17] 8.33 µM | Potency [15] 9.35 µM

COc1cc([C@@H]2c3cc4c(cc3[C@H](O)[C@H]3COC(=O)[C@H]23)OCO4)cc(OC)c1OC
inactive: Potency [2] | Potency [16] | Potency [4] | Potency [19] | Potency [6] | Potency [8] | Potency [13] | Potency [9] | Potency [14] | Potency [17] | Potency [12] | Potency [20]

CCN(CC)CC#CCOC(=O)C(O)(c1ccccc1)C1CCCCC1 (stereo not drawn)
inactive: Potency [1] | Potency [3] | Potency [7] | Potency [8] | Potency [13] | Potency [10] | Potency [11] | Potency [12]
active: Potency [4] 26.4 µM | Potency [19] 4.69 µM

N=C(N)c1ccc(OCCCCCOc2ccc(C(=N)N)cc2)cc1
active: Potency [2] 2.96 µM | Potency [4] 5.9 µM | Potency [18] 10.5 µM | Potency [6] 14.8 µM | Potency [7] 5.26 µM | Potency [9] 16.6 µM | Potency [10] 18.7 µM | Potency [11] 14.8 µM | Potency [12] 20.9 µM | Potency [15] 14.8 µM
inactive: Potency [16] | Potency [17]
